For 35 molecules, composite z-score and z-score results are on record in PubChem BioAssay.

The structures appear in SMILES notation.

For the first assay, the target named is Fibroblast growth factor 2 (Homo sapiens) (UniProt P09038). Briefly: FGF2 binders on small-molecule microarrays, primary screen, biochemical, small-molecule microarray, 635/667 nm fluorescence (AID 1133). The conditions noted are these: small-molecule microarray binding, FGF2, fluorescence 635/667; higher = more signal.
Sequence of Fibroblast growth factor 2 (Homo sapiens) (P09038 whole entry, looked up): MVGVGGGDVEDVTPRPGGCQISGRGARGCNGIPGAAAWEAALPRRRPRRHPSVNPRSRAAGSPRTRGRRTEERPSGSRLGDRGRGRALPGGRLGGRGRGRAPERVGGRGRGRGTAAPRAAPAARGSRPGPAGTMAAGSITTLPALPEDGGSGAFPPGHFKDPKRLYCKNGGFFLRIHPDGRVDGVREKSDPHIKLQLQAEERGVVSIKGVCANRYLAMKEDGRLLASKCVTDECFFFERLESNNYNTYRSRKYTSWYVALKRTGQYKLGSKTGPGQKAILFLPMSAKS
As for `COc1ccc([Si](C)(C)[C@@H]2[C@@H](CCO)O[C@]3(C(=O)N(Cc4ccccc4)c4ccc(N5C(=O)COc6ccccc65)cc43)[C@H]2C)cc1`, the composite z-score is -0.177.

`CN1C(=O)C2C=CC(C(O)c3cccc4ccccc34)N(NC(=O)OC(C)(C)C)C2C1=O` (centres undefined) yielded a composite z-score of -0.331. Molecule `COc1ccc(C(=O)Nc2ccc3c(c2)[C@]2(O[C@@H](CCO)[C@H]([Si](C)(C)c4ccc(OC)cc4)[C@H]2C)C(=O)N3Cc2ccccc2)cc1` returned a composite z-score of 0.827. Molecule `O=C1c2ccccc2[C@](Cc2ccccc2I)(C(=O)NC2CC2)[C@H](c2ccc(CO)cc2)N1Cc1ccccc1Cl` registered a composite z-score of 1.6. On the same count and under the same terms, the same measure for `COC(=O)C(CC#Cc1ccc2c(c1)[C@]1(C(=O)N2)[C@H](c2ccc(O)cc2)N2[C@H](c3ccccc3)[C@H](c3ccccc3)OC(=O)[C@H]2[C@@H]1C(N)=O)C(=O)OC`: -1.44. `CC(C)CNC(=O)[C@@]1(C)c2ccccc2C(=O)N(Cc2ccccc2)[C@H]1c1ccc(CO)cc1`: the composite z-score was -1.27.

The molecule `COC(=O)C(CC#Cc1ccc2c(c1)[C@]1(C(=O)N2)[C@H](c2ccc(OCCO)cc2)N2[C@H](c3ccccc3)[C@H](c3ccccc3)OC(=O)[C@H]2[C@@H]1C(=O)O)C(=O)OC` yielded a composite z-score of 0.228.

`CC(C)C(CO)N1C(=O)[C@@H]2[C@H]3C(=O)OCC=C[C@H]3OC23C=CCN(Cn2nnc4ccccc42)C(=O)[C@@H]13` (some centres undefined) returned a composite z-score of -1.05. As for `O=C1N(Cc2ccccc2)c2ccccc2[C@H]2OC(c3ccc(OCCCO)cc3)=N[C@@]12CCS(=O)(=O)c1ccccc1`, the composite z-score was found to be 1.36.

Molecule `CCCNC(=O)[C@@H]1c2ccccc2C(=O)N(CC23CC4CC(CC(C4)C2)C3)[C@H]1c1ccc(CO)cc1` returned a composite z-score of 0.871. Still for that read-out and setting: in the case of `C=C(C)[C@@H]1CC=C(C(O)C2C=CC3C(=O)N(C4CCCCC4)C(=O)C3N2Nc2ccc(OC)cc2)CC1` (some centres undefined) it was 0.723; in that of `OCCCC1=CC(c2cccs2)N(Cc2cccc(OC(F)(F)F)c2)CC1` (centres undefined), -0.546; in that of `Cc1ccccc1C(O)C1C=CC2C(=O)N(Cc3ccccc3)C(=O)C2N1n1cnnc1` (centres undefined), 0.188. `COc1ccc([Si](C)(C)[C@H]2[C@H](CCO)O[C@@]3(C(=O)N(Cc4cccc(N5CCOC5=O)c4)c4ccccc43)[C@@H]2C)cc1` displayed a composite z-score of 0.203.

`COCCOC(=O)N1C(=O)[C@@]2(c3cc(C#CC4(O)CCCCCC4)ccc31)[C@H](C(=O)N1CCc3cc(OC)c(OC)cc3C1)[C@H]1C(=O)O[C@H](c3ccccc3)[C@H](c3ccccc3)N1[C@@H]2c1ccccc1OCCO` returned a composite z-score of 1.48. Still for that read-out and setting: in the case of `CC(=O)NCCCC[C@@H]1NC(=O)[C@H]2C[C@@H](C(=O)NCCCCCN)[C@@H](c3cccc(OCCO)c3)N2C1=O` it was 0.275; in that of `COc1ccc(C#Cc2ccc3c(c2)[C@]2(C(=O)N3)[C@H](C(=O)O)[C@H]3C(=O)O[C@H](c4ccccc4)[C@H](c4ccccc4)N3[C@@H]2c2ccc(OCCO)cc2)cc1`, 0.56; in that of `COCC1=C([C@H](O)CCc2ccccc2)[C@H](CO)[C@@H]2C(=O)N(C)C(=O)[C@@H]2C1`, 0.584.

For the molecule `CC(C)(C)N1CC=CC23O[C@@H]4C=CCCOC(=O)C4[C@H]2C(=O)N(CCCO)[C@@H]3C1=O` (some centres undefined), the composite z-score was -0.464.

Turning to `O=C1O[C@H](c2ccccc2)[C@H](c2ccccc2)N2[C@H]1[C@@H](C(=O)N1CCCCCCC1)[C@]1(C(=O)Nc3ccccc31)[C@H]2c1ccc(O)cc1`, the composite z-score worked out at 1.54. The molecule `COC(=O)[C@]1(Cc2ccccc2CN=[N+]=[N-])N=C(c2ccc(OCCCO)cc2)O[C@@H]1c1ccccc1CN=[N+]=[N-]` came in with a composite z-score of 0.838. `O=C1c2ccccc2[C@](Cc2ccccc2I)(C(=O)NCC(F)(F)F)[C@H](c2ccc(CO)cc2)N1Cc1ccccc1` returned a composite z-score of -0.0189. Molecule `NC(=O)NCC#Cc1ccc2c(c1)[C@]1(C(=O)N2)[C@H](c2ccc(OCCO)cc2)N2[C@H](c3ccccc3)[C@H](c3ccccc3)OC(=O)[C@H]2[C@@H]1C(=O)N1CCCCCCC1` came in with a composite z-score of 1.15. For the molecule `N#Cc1ccc(NN2C(C(O)c3ccco3)C=CC3C(=O)N(c4ccccc4)C(=O)C32)cc1` (centres undefined), the composite z-score is -0.302.

Test system in the next assay: not listed separately
Kind of assay: mitochondrial membrane potential change in A549 cells, profiling panel, cell-based, JC-1 fluorescence, basal, 24 h, 100 nL (AID 1138).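 Further: A549 lung adenocarcinoma cells under basal conditions with no added stimulus; test concentration not given here.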 The conditions noted are these: higher = more signal.
In turn, `CCCCC(O)C1C=CC2C(=O)N(Cc3ccccc3)C(=O)C2N1n1cnnc1` (centres undefined) showed a z-score of -0.721.

Turning to `COCCCNC(=O)[C@@]1(C)c2ccccc2C(=O)N(c2ccc(C)cn2)[C@H]1c1ccc(CO)cc1`, the z-score is -0.9. Regarding `CCCC=C(CCC)[C@@H](NS(=O)(=O)c1cccc2cccnc12)c1ccc(C(=O)OC)cc1`, the z-score came to 0.0272. For `COc1ccccc1CN1C(=O)c2ccccc2[C@](Cc2ccccc2I)(C(=O)NCCN2CCOCC2)[C@@H]1c1ccc(CO)cc1`, the z-score was determined as 2.51. For the molecule `C=C(COC)/C(=C/C[C@@H](OC(=O)c1ccncc1)c1cccc(OCCO)c1)c1cc(C(=O)OC)ccc1OC`, the z-score came to 1.28. In turn, `C=CCNC(=O)[C@@H]1[C@H]2C(=O)O[C@H](c3ccccc3)[C@H](c3ccccc3)N2[C@H](c2ccc(O)cc2)[C@@]12C(=O)Nc1ccc(C#CCCO)cc12` came in with a z-score of -0.0797. Molecule `COCCCNC(=O)[C@]1(Cc2ccccc2)N=C(c2ccc(OCCCO)cc2)O[C@@H]1c1ccccc1N=[N+]=[N-]` had a z-score of -0.141. On the same count and under the same terms, the same measure for `COC(=O)C(CC#Cc1ccc2c(c1)[C@]1(C(=O)N2)[C@H](c2ccccc2OCCO)N2[C@H](c3ccccc3)[C@H](c3ccccc3)OC(=O)[C@H]2[C@@H]1C(=O)Nc1nc2ccccc2s1)C(=O)OC`: -2.12.

Take `CCOC(=O)C[C@H]1[C@H](OC(=O)c2cc3ccccc3oc2=O)[C@@H](NC(=O)c2ccc3ccccc3n2)c2cc(OCCCO)ccc2N1C(=O)c1ccc2ccccc2n1`: the z-score turned out to be 1.1. On the same count and under the same terms, in the case of `NCCCCCCNC(=O)[C@H]1C[C@H]2C(=O)N3CCC[C@H]3C(=O)N2[C@H]1c1ccc(O)cc1` it was -0.712; in that of `C=CCOC(=O)[C@@H]1[C@H]2C(=O)O[C@H](c3ccccc3)[C@H](c3ccccc3)N2[C@H](c2ccc(OCCOC(=O)[C@@H]3C[C@@H]4C(=O)N[C@@H](CCCCNC(C)=O)C(=O)N4[C@@H]3c3ccc(O)cc3)cc2)[C@@]12C(=O)Nc1ccc(I)cc12`, -1.37; in that of `COc1ccc([Si](C)(C)[C@@H]2[C@@H](CCO)O[C@]3(C(=O)N(Cc4ccccc4)c4ccc(N5C(=O)COc6ccccc65)cc43)[C@H]2C)cc1`, -0.081. Same read-out and setting: in the case of `CN1C(=O)C2C=CC(C(O)c3cccc4ccccc34)N(NC(=O)OC(C)(C)C)C2C1=O` (centres undefined) it was 0.274; in that of `COc1ccc(C(=O)Nc2ccc3c(c2)[C@]2(O[C@@H](CCO)[C@H]([Si](C)(C)c4ccc(OC)cc4)[C@H]2C)C(=O)N3Cc2ccccc2)cc1`, 0.168.

As to `O=C1c2ccccc2[C@](Cc2ccccc2I)(C(=O)NC2CC2)[C@H](c2ccc(CO)cc2)N1Cc1ccccc1Cl`, the z-score came to 0.756. `COC(=O)C(CC#Cc1ccc2c(c1)[C@]1(C(=O)N2)[C@H](c2ccc(O)cc2)N2[C@H](c3ccccc3)[C@H](c3ccccc3)OC(=O)[C@H]2[C@@H]1C(N)=O)C(=O)OC`: the z-score is 1.42. In turn, `CC(C)CNC(=O)[C@@]1(C)c2ccccc2C(=O)N(Cc2ccccc2)[C@H]1c1ccc(CO)cc1` had a z-score of -0.504. In turn, `COC(=O)C(CC#Cc1ccc2c(c1)[C@]1(C(=O)N2)[C@H](c2ccc(OCCO)cc2)N2[C@H](c3ccccc3)[C@H](c3ccccc3)OC(=O)[C@H]2[C@@H]1C(=O)O)C(=O)OC` came in with a z-score of 0.161. Take `CC(C)C(CO)N1C(=O)[C@@H]2[C@H]3C(=O)OCC=C[C@H]3OC23C=CCN(Cn2nnc4ccccc42)C(=O)[C@@H]13` (some centres undefined): the z-score is -0.58.

In turn, `O=C1N(Cc2ccccc2)c2ccccc2[C@H]2OC(c3ccc(OCCCO)cc3)=N[C@@]12CCS(=O)(=O)c1ccccc1` gave a z-score of -1.26. As for `CCCNC(=O)[C@@H]1c2ccccc2C(=O)N(CC23CC4CC(CC(C4)C2)C3)[C@H]1c1ccc(CO)cc1`, the z-score was -1.17.

Molecule `C=C(C)[C@@H]1CC=C(C(O)C2C=CC3C(=O)N(C4CCCCC4)C(=O)C3N2Nc2ccc(OC)cc2)CC1` (some centres undefined) returned a z-score of 0.677. Turning to `OCCCC1=CC(c2cccs2)N(Cc2cccc(OC(F)(F)F)c2)CC1` (centres undefined), the z-score came to 0.593. Consider `Cc1ccccc1C(O)C1C=CC2C(=O)N(Cc3ccccc3)C(=O)C2N1n1cnnc1` (centres undefined), for which the z-score is -0.478. On to `COc1ccc([Si](C)(C)[C@H]2[C@H](CCO)O[C@@]3(C(=O)N(Cc4cccc(N5CCOC5=O)c4)c4ccccc43)[C@@H]2C)cc1`, for which the z-score is 0.00631. On the same count and under the same terms, the same measure for `COCCOC(=O)N1C(=O)[C@@]2(c3cc(C#CC4(O)CCCCCC4)ccc31)[C@H](C(=O)N1CCc3cc(OC)c(OC)cc3C1)[C@H]1C(=O)O[C@H](c3ccccc3)[C@H](c3ccccc3)N1[C@@H]2c1ccccc1OCCO`: -0.651; for `CC(=O)NCCCC[C@@H]1NC(=O)[C@H]2C[C@@H](C(=O)NCCCCCN)[C@@H](c3cccc(OCCO)c3)N2C1=O`: 0.0821; for `COc1ccc(C#Cc2ccc3c(c2)[C@]2(C(=O)N3)[C@H](C(=O)O)[C@H]3C(=O)O[C@H](c4ccccc4)[C@H](c4ccccc4)N3[C@@H]2c2ccc(OCCO)cc2)cc1`: -2.47. Still for that read-out and setting: in the case of `COCC1=C([C@H](O)CCc2ccccc2)[C@H](CO)[C@@H]2C(=O)N(C)C(=O)[C@@H]2C1` it was 0.982; in that of `CC(C)(C)N1CC=CC23O[C@@H]4C=CCCOC(=O)C4[C@H]2C(=O)N(CCCO)[C@@H]3C1=O` (some centres undefined), -0.754; in that of `O=C1O[C@H](c2ccccc2)[C@H](c2ccccc2)N2[C@H]1[C@@H](C(=O)N1CCCCCCC1)[C@]1(C(=O)Nc3ccccc31)[C@H]2c1ccc(O)cc1`, 0.0754. On the same count and under the same terms, in the case of `COC(=O)[C@]1(Cc2ccccc2CN=[N+]=[N-])N=C(c2ccc(OCCCO)cc2)O[C@@H]1c1ccccc1CN=[N+]=[N-]` it was 1.02; in that of `O=C1c2ccccc2[C@](Cc2ccccc2I)(C(=O)NCC(F)(F)F)[C@H](c2ccc(CO)cc2)N1Cc1ccccc1`, 0.71. Turning to `NC(=O)NCC#Cc1ccc2c(c1)[C@]1(C(=O)N2)[C@H](c2ccc(OCCO)cc2)N2[C@H](c3ccccc3)[C@H](c3ccccc3)OC(=O)[C@H]2[C@@H]1C(=O)N1CCCCCCC1`, the z-score was -1.

The molecule `N#Cc1ccc(NN2C(C(O)c3ccco3)C=CC3C(=O)N(c4ccccc4)C(=O)C32)cc1` (centres undefined) returned a z-score of -0.244.
